Assay results reported in PubChem BioAssay (EPA / NIEHS).
Values joined by “and” are separate entries in the source; they are usually repeats but may differ in a detail not shown here. Equal values may be shown once. Results filed as inconclusive are left out. Active and inactive are the calls of the source. How the source made its calls, unless noted: active means hit-call score of the fitted dose curve at least 0.9, where 1 is the maximum; inactive means score below 0.9.

Tests used:
[1] = read-out: Macrophage colony-stimulating factor (MCSF), CSF1 (gene 1435); experiment: BSK_LPS_MCSF: BioMAP Diversity Plus: LPS Assay for Macrophage colony-stimulating factor (MCSF) Biomarker Activity (AID 2283083); details: primary human HUVEC with PBMC; actives raise or lower the signal
Summary of the method: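 Bidirectional fit versus DMSO of ELISA-measured M-CSF in co-cultured human umbilical vein endothelial cells and PBMC, sampled 24 h after dosing.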

[2] = read-out: Tissue Factor, F3 (gene 2152); experiment: BSK_LPS_TissueFactor: BioMAP Diversity Plus: LPS Assay for Tissue Factor Biomarker Activity (AID 2283084); details: primary human HUVEC with PBMC; actives raise or lower the signal
Summary of the method: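 Read-out: CD142 ELISA, 24 h. System: LPS-driven human endothelial/PBMC co-culture. Analysis: up- or down-signal fitted against DMSO.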

[3] = read-out: Tumor necrosis factor (Homo sapiens) (UniProt P01375); experiment: BSK_LPS_TNFa: BioMAP Diversity Plus: LPS Assay for Tumour Necrosis Factor alpha (TNFa) Biomarker Activity (AID 2283085); details: primary human HUVEC with PBMC; actives raise or lower the signal
Summary of the method: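 Human umbilical vein endothelial cells co-cultured with PBMC and stimulated with LPS. TNFa was measured by ELISA 24 h after chemical dosing, fitted bidirectionally relative to DMSO.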

[4] = read-out: Vascular cell adhesion molecule 1 (VCAM1), VCAM1 (gene 7412); experiment: BSK_LPS_VCAM1: BioMAP Diversity Plus: LPS Assay for Vascular cell adhesion molecule 1 (VCAM1) Biomarker Activity (AID 2283086); details: primary human HUVEC with PBMC; actives raise or lower the signal
Summary of the method: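 Human umbilical vein endothelial cells co-cultured with PBMC and stimulated with LPS; VCAM-1 measured by ELISA 24 h after dosing. Bidirectional curve fitting against DMSO baseline; cytotoxicity tracked in parallel by SRB total-protein staining.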

CD38, CD38 (gene 952) = experiment: BSK_SAg_CD38: BioMAP Diversity Plus: SAg Assay for CD38 Biomarker Activity (AID 2283087); details: primary human HUVEC with PBMC; actives raise or lower the signal
Summary of the method: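 Human HUVEC plus PBMC co-culture stimulated with superantigen; CD38 measured by ELISA 24 h after chemical dosing. Fluorescence read-out, bidirectional fit against DMSO; cytotoxicity tracked in parallel by SRB and Alamar Blue.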

CD40, CD40 (gene 958) = experiment: BSK_SAg_CD40: BioMAP Diversity Plus: SAg Assay for CD40 Biomarker Activity (AID 2283088); details: primary human HUVEC with PBMC; actives raise or lower the signal
Summary of the method: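 Endpoint derived by fitting increases or decreases versus DMSO controls. CD40 is detected by fluorescence ELISA in a human vascular co-culture of endothelium and PBMC at 24 h.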

CD69, CD69 (gene 969) = experiment: BSK_SAg_CD69: BioMAP Diversity Plus: SAg Assay for CD69 Biomarker Activity (AID 2283089); details: primary human HUVEC with PBMC; actives raise or lower the signal;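 on AC50: cell surface CD69 protein quantified by ELISA with fluorescence detection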
Summary of the method: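 Values derive from bidirectional fitting relative to DMSO vehicle. Cells: umbilical vein endothelium plus peripheral blood mononuclear cells, treated 24 h before fluorescent ELISA for CD69.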

[5] = read-out: Monocyte Chemoattractant Protein-1 (MCP1), CCL2 (gene 6347); experiment: BSK_SAg_MCP1: BioMAP Diversity Plus: SAg Assay for Monocyte Chemoattractant Protein-1 (MCP1) Biomarker Activity (AID 2283090); details: primary human HUVEC with PBMC; actives raise or lower the signal
Summary of the method: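 MCP-1 levels in the endothelial–PBMC SAg co-culture were quantified by ELISA at 24 h post-dosing; both increases and decreases versus DMSO scored. Cytotoxicity monitored by SRB total protein in parallel cultures.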

[6] = read-out: E-selectin (Homo sapiens) (UniProt P16581); experiment: BSK_SAg_Eselectin: BioMAP Diversity Plus: SAg Assay for Eselectin Biomarker Activity (AID 2283091); details: primary human HUVEC with PBMC; actives raise or lower the signal
Summary of the method: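 Endpoint values derive from bidirectional fitting relative to DMSO, using ELISA-measured E-selectin in a human vascular co-culture (umbilical vein endothelium plus PBMC) sampled 24 h after dosing.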

[7] = read-out: Monokine induced gamma interferon (MIG), CXCL9 (gene 4283); experiment: BSK_SAg_MIG: BioMAP Diversity Plus: SAg Assay for Monokine induced gamma interferon (MIG) Biomarker Activity (AID 2283092); details: primary human HUVEC with PBMC; actives raise or lower the signal
Summary of the method: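 Values reflect bidirectional fitting of ELISA-measured MIG against DMSO vehicle, taken 24 h after dosing of a co-culture of human umbilical vein endothelial cells and peripheral blood mononuclear cells.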

[8] = BSK_SAg_PBMCCytotoxicity: PBMC Cytotoxicity Assessment in the BioMAP Diversity Plus: SAg Assay (AID 2283093); details: primary human HUVEC with PBMC;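 further: PBMC viability measured as Alamar Blue reduction fluorescence at 546/580 nm; fitted both ways against DMSO so a hit may be loss or gain of signal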;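 on AC50: PBMC superantigen activated with SEB plus TSST-1 one hour after compound addition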
Summary of the method: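 Compound added to 75,000 PBMC/well for 1 h; SEB and TSST-1 then added at 20 ng/mL final each; 90 h incubation; Alamar Blue 6 h; read 546/580 nm ex/em. Activity fitted bidirectionally relative to DMSO baseline.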

[9] = read-out: Interleukin-8 (IL8), CXCL8 (gene 3576); experiment: BSK_SAg_IL8: BioMAP Diversity Plus: SAg Assay for Interleukin-8 (IL8) Biomarker Activity (AID 2283094); details: primary human HUVEC with PBMC; actives raise or lower the signal
Summary of the method: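 Human umbilical vein endothelial cells co-cultured with PBMC, stimulated with superantigen; IL-8 measured by ELISA 24 h after chemical dosing. Bidirectional fitting versus DMSO; SRB staining in parallel cultures tracks cytotoxicity.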

[10] = BSK_SAg_Proliferation: Cell Proliferation Assessment in the BioMAP Diversity Plus: SAg Assay (AID 2283095); details: primary human HUVEC with PBMC
Summary of the method: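 Human umbilical vein endothelial cells co-cultured with PBMC; sulforhodamine B total-protein staining (0.1% SRB after 10% TCA fixation, absorbance 560 nm) at 96 h in sub-confluent culture. Fitted bidirectionally against DMSO.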

[11] = BSK_SAg_SRB: Viability Assessment in the BioMAP Diversity Plus: SAg Assay (AID 2283096); details: primary human HUVEC with PBMC;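 further: cells read one day after compound addition; hits may be either gain or loss of signal compared with DMSO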
Summary of the method: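 Total protein by sulforhodamine B staining, 24 h after dosing, in HUVEC–PBMC co-culture; DMSO-referenced bidirectional fitting.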

[12] = target: human CYP1A2, CYP1A2 (gene 1544) (UniProt P05177); experiment: NVS_ADME_hCYP1A2: NovaScreen (NVS) CYP450-related Enzyme Activity (ADME) Assay for human CYP1A2 (AID 2283102; active means hit-call score of the fitted dose curve at least 0.9, where 1 is the maximum;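 further: fluorescence from turnover of a fluorogenic substrate by recombinant insect-cell CYP1A2; potency for inhibition since loss of fluorescence marks reduced CYP1A2 activity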)
human CYP1A2, CYP1A2 (gene 1544), sequence (P05177 whole entry, looked up): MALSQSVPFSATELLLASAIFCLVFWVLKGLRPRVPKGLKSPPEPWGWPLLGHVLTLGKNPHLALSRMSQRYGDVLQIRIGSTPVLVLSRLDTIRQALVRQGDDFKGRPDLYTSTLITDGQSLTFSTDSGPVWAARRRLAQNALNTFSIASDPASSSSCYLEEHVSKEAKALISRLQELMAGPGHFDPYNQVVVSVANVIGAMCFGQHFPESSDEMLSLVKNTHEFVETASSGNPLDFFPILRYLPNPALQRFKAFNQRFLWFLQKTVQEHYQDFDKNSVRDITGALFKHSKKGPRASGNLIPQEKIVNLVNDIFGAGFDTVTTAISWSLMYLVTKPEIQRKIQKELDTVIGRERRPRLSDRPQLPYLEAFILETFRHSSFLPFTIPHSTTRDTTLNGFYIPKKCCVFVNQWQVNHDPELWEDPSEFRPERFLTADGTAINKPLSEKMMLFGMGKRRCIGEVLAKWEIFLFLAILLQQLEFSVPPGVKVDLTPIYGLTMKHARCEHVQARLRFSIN
Summary of the method: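 Inhibition scored as decrease in fluorescent product versus acetonitrile negative control. Enzyme: insect-cell recombinant human CYP1A2, substrate-specific, cell-free. Reading at 0.5 h; 10 uM duplicate initial screen with positive and negative controls on every plate.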

[13] = target: human CYP19A1, CYP19A1 (gene 1588) (UniProt P11511); experiment: NVS_ADME_hCYP19A1: NovaScreen (NVS) CYP450-related Enzyme Activity (ADME) Assay for human CYP19A1 (AID 2283098; active means hit-call score of the fitted dose curve at least 0.9, where 1 is the maximum;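 on AC50: potency for inhibitors seen as loss of fluorescent enzyme signal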)
human CYP19A1, CYP19A1 (gene 1588), sequence (P11511 whole entry, looked up): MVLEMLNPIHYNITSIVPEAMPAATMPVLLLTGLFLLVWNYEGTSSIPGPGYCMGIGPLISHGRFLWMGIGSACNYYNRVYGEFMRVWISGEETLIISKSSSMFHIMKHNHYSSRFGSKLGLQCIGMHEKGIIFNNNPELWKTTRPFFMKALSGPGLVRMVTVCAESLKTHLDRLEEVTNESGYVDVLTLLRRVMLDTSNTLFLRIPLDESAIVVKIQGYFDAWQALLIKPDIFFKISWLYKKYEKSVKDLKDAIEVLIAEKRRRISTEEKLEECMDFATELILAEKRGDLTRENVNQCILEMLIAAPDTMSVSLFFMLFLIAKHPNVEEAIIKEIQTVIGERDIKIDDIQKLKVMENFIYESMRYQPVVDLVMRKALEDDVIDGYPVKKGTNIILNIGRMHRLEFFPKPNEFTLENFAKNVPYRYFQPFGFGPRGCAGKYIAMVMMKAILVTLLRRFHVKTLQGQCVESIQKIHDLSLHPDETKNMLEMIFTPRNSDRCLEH
Summary of the method: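 Biochem, cell-free; recombinant enzyme + specific substrate; fluorescence intensity at 0.5 h post-dose; 10 uM duplicate primary, conc. series for actives; acetonitrile = negative control/baseline; positive and negative controls on every plate.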

[14] = target: human CYP2A6, CYP2A6 (gene 1548) (UniProt P11509); experiment: NVS_ADME_hCYP2A6: NovaScreen (NVS) CYP450-related Enzyme Activity (ADME) Assay for human CYP2A6 (AID 2283099; active means hit-call score of the fitted dose curve at least 0.9, where 1 is the maximum)
human CYP2A6, CYP2A6 (gene 1548), sequence (P11509 whole entry, looked up): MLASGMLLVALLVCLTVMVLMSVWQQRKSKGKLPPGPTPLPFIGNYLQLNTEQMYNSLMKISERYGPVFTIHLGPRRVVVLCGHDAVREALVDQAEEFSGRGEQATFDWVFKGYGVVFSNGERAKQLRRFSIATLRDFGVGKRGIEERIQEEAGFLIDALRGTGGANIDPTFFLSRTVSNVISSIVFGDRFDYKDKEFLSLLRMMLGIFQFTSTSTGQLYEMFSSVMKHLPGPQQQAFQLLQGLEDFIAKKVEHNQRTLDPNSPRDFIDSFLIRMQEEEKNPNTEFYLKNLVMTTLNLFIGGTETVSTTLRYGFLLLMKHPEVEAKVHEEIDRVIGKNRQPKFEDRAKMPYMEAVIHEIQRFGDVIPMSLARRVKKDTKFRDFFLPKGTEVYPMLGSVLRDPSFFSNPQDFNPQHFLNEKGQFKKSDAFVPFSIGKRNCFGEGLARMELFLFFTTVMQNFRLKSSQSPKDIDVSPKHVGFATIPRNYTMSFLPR
Summary of the method: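 Loss of fluorescence signal relative to acetonitrile vehicle reported CYP2A6 inhibition in a cell-free system using insect-cell-derived enzyme. Readings were taken at 0.5 h; top concentration in follow-up dose series was 20 uM.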

[15] = target: human CYP1A1, CYP1A1 (gene 1543) (UniProt P04798); experiment: NVS_ADME_hCYP1A1: NovaScreen (NVS) CYP450-related Enzyme Activity (ADME) Assay for human CYP1A1 (AID 2283100; active means hit-call score of the fitted dose curve at least 0.9, where 1 is the maximum)
human CYP1A1, CYP1A1 (gene 1543), sequence (P04798 whole entry, looked up): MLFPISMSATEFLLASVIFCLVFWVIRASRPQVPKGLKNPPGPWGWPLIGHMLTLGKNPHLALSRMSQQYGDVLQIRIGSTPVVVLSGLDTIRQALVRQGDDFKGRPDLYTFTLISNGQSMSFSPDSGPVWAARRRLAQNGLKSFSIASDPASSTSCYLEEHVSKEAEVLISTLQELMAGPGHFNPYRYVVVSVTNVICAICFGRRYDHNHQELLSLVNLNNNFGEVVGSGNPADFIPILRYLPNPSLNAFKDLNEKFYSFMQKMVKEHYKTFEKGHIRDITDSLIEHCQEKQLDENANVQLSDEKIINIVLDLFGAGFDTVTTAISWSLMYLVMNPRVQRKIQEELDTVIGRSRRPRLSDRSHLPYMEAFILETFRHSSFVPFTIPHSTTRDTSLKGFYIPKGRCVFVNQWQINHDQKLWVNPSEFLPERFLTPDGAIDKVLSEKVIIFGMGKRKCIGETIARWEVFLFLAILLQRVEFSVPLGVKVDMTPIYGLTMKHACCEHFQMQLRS
Summary of the method: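 Inhibition of recombinant CYP1A1 turnover was assessed fluorometrically in a biochemical format 1 h after compound exposure. Testing began at 10 uM in duplicate and progressed to concentration series reaching 20 uM, with on-plate positive and negative controls.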

Measured: AC50

E-selectin (Homo sapiens), sequence (P16581 whole entry, looked up): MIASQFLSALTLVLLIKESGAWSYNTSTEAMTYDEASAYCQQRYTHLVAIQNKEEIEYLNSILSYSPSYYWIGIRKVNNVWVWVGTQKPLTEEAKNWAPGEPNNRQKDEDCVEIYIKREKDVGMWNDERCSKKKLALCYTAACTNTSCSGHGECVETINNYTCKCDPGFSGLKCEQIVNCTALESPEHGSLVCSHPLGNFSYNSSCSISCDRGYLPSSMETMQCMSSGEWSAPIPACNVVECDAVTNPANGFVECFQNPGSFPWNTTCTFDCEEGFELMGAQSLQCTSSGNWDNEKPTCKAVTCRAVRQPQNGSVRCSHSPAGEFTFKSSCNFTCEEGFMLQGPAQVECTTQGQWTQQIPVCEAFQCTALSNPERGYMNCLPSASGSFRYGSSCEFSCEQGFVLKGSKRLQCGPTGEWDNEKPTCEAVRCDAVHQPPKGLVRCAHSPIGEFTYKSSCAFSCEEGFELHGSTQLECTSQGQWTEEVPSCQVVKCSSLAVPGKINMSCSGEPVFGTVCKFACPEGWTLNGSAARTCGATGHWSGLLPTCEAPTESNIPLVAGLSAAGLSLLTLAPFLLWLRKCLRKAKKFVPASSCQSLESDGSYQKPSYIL
Tumor necrosis factor (Homo sapiens), sequence (P01375 whole entry, looked up): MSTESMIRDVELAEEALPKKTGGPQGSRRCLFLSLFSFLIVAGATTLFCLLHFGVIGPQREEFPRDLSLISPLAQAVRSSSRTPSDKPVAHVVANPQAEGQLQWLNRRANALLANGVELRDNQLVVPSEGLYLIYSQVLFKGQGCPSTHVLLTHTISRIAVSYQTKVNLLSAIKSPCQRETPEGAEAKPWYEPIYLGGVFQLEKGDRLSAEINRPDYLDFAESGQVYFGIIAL

CCOCCOC(C)=O
not listed: [12] | [13] | [14] | [15]
inactive: all other assays above

CN(C)c1nc(=O)n(C2CCCCC2)c(=O)n1C
not listed: [10] | [12] | [13] | [14] | [15]
inactive: all other assays above

CCCCCCCCCC[N+](C)(C)CCCCCCCCCC
active: [1] 3.79 µM | [2] 4.31 µM | [3] 3.79 µM | [4] 7.43 µM | CD38, CD38 (gene 952) 2.38 µM | CD40, CD40 (gene 958) 4.45 µM | CD69, CD69 (gene 969) 4.61 µM | [5] 3.45 µM | [7] 3.59 µM | [8] 1.77 µM | [9] 7.36 µM | [11] 5.35 µM | [12] 14.3 µM

Oc1ccc(Cl)cc1Cl
not listed: [10] | [12] | [13] | [14] | [15]
inactive: all other assays above

C[C@]12CCC(=O)C=C1CC[C@@H]1[C@@H]2CC[C@]2(C)C(=O)CC[C@@H]12
active: [11] 20 µM | [13] 5.03 µM and 5.63 µM and 1.44 µM
not listed: [2] | [10] | [12] | [14] | [15]
inactive: all other assays above

c1cc2ccc3cccc4ccc(c1)c2c34
inactive: [1] | [3] | [4] | [5] | [7] | [8] | [9] | [10] | [11]
active: CD38, CD38 (gene 952) 11.5 µM | CD69, CD69 (gene 969) 4.13 µM

O=C(NC(=O)c1c(F)cccc1F)Nc1cc(Cl)c(OC(F)(F)C(F)F)c(Cl)c1
active: [3] 0.401 µM
not listed: [2] | [12] | [13] | [14] | [15]
inactive: all other assays above

CCCCCCCCOC(=O)c1ccccc1C(=O)OCCCCCCCC
inactive: [1] | [3] | CD40, CD40 (gene 958) | CD69, CD69 (gene 969) | [5] | [7] | [9] | [11]
active: [4] 7.64 µM | CD38, CD38 (gene 952) 11.2 µM | [8] 5.6 µM

CCCCCCOC(=O)c1ccccc1C(=O)OCCCCCC
inactive: [3] | CD69, CD69 (gene 969) | [5] | [7] | [11]
active: [1] 20 µM | [4] 20 µM | CD38, CD38 (gene 952) 32.1 µM | CD40, CD40 (gene 958) 32.9 µM | [8] 35 µM | [9] 29 µM | [10] 28.6 µM

Cc1cc2c3c(c1)C(c1ccccc1)=N[C@@H](NC(=O)c1ccncc1)C(=O)N3CC2
inactive: [4] | [7] | [8] | [11] | [14]
active: [1] 4.6 µM | [3] 7.3 µM | CD38, CD38 (gene 952) 11.8 µM | CD40, CD40 (gene 958) 20 µM | CD69, CD69 (gene 969) 5.02 µM | [5] 20 µM | [9] 6.46 µM

Clc1ccc(Cl)cc1
not listed: [2] | [6] | [10] | [12] | [13] | [14] | [15]
inactive: all other assays above

Cc1cc(-c2ccc(N)c(C)c2)ccc1N
active: [10] 11.8 µM
not listed: [2] | [12] | [14] | [15]
inactive: all other assays above

O=NN(c1ccccc1)c1ccccc1
active: [3] 3.97 µM
not listed: [2] | [6] | [10] | [12] | [13] | [14] | [15]
inactive: all other assays above

Clc1ccc(C(c2ccccc2Cl)C(Cl)(Cl)Cl)cc1 (stereo unspecified)
active: [1] 18.3 µM | [3] 23.8 µM | [4] 19.2 µM | CD38, CD38 (gene 952) 20.1 µM | CD40, CD40 (gene 958) 14.1 µM | CD69, CD69 (gene 969) 23.2 µM | [5] 21.5 µM | [7] 27.6 µM | [8] 8.98 µM | [9] 13.5 µM | [10] 6.64 µM | [11] 12.7 µM | [15] 5.21 µM

C=CC(N)=O
not listed: [2] | [10] | [12] | [13] | [14] | [15]
inactive: all other assays above
